# The supplement of paper PMC6555819
# Columns and labels:
# Test in all cases: PBM binding z-score (relative to random genomic background probes); higher = stronger binding; sequences stand for … in GC…GCGATTGACAGCGTAGAATGAAGG
# [1] = system: FXR:RXRa (NR concentration 270 nM, RXRa partner concentration 90 nM)
# Outline: (§1)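 Binding z-scores take random background probes as their reference. They come from custom Agilent 4×180K protein-binding microarrays incubated 1 h with ligand-free nuclear receptor dimers, with antibodies against each partner (one per run) detecting binding. Scanned fluorescence was regression-normalized.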
# [2] = system: LXRa:RXRa (NR concentration 270 nM, RXRa partner concentration 90 nM)
# Outline: as §1
# [3] = system: LXRa homodimer (NR concentration 270 nM)
# Outline: as §1
# [4] = system: LXRb:RXRa (NR concentration 270 nM, RXRa partner concentration 90 nM)
# Outline: as §1
# [5] = system: LXRb homodimer (NR concentration 270 nM)
# Outline: as §1
# [6] = system: PPARa:RXRa (NR concentration 270 nM, RXRa partner concentration 90 nM)
# Outline: as §1
# [7] = system: PPARg:RXRa (NR concentration 180 nM, RXRa partner concentration 90 nM)
# Outline: as §1
# [8] = system: PPARg:RXRa 270nM:90nM, anti-RXR (NR concentration 270 nM, RXRa partner concentration 90 nM)
# Outline: as §1
# [9] = system: PPARg:RXRa 30nM:10nM, anti-RXR (NR concentration 30 nM, RXRa partner concentration 10 nM)
# Outline: as §1
# [10] = system: PPARg:RXRa 90nM:30nM, anti-RXR (NR concentration 90 nM, RXRa partner concentration 30 nM)
# Outline: as §1
# [11] = system: PPARg:RXRa DBDmut IVT, anti-RXR (DBD mutation: RXRa K156A/R161A, NR concentration 270 nM, RXRa partner concentration 90 nM)
# Outline: as §1
# [12] = system: PPARg:RXRa IVT, anti-PPARg (NR concentration 270 nM, RXRa partner concentration 90 nM)
# Outline: as §1
# [13] = system: PPARg DBDmut:RXRa IVT, anti-PPARg (DBD mutation: PPARg1 K132A/R137A, NR concentration 270 nM, RXRa partner concentration 90 nM)
# Outline: as §1
# [14] = system: PPARg DBDmut IVT, anti-PPARg (DBD mutation: PPARg1 K132A/R137A, NR concentration 270 nM)
# Outline: as §1
# [15] = system: PPARg homodimer (NR concentration 180 nM)
# Outline: as §1
# [16] = system: PXR:RXRa (NR concentration 270 nM, RXRa partner concentration 90 nM)
# Outline: as §1
# [17] = system: PXR homodimer (NR concentration 270 nM)
# Outline: as §1
# [18] = system: RARa:RXR (NR concentration 270 nM, RXRa partner concentration 90 nM)
# Outline: as §1
# [19] = system: RARa homodimer (NR concentration 270 nM)
# Outline: as §1
# [20] = system: RARb:RXRa (NR concentration 270 nM, RXRa partner concentration 90 nM)
# Outline: as §1
Sequence,PBM binding z-score [1],PBM binding z-score [2],PBM binding z-score [3],PBM binding z-score [4],PBM binding z-score [5],PBM binding z-score [6],PBM binding z-score [7],PBM binding z-score [8],PBM binding z-score [9],PBM binding z-score [10],PBM binding z-score [11],PBM binding z-score [12],PBM binding z-score [13],PBM binding z-score [14],PBM binding z-score [15],PBM binding z-score [16],PBM binding z-score [17],PBM binding z-score [18],PBM binding z-score [19],PBM binding z-score [20]
CCTTACGGGTCACTGACAGGTTAAAGCATTTGGA,5.65,4.59,0.409,3.69,-0.38,5.05,4.6,4.5,1.97,3.25,3.63,4.02,0.71,0.495,4.09,3.98,0.033,5.21,0.619,3.94
GCTAGATGGTCAGTAAAAGGTCACACACCGGTCG,3.28,4.21,4.31,4.17,0.588,4.58,2.79,3.94,1.99,3.21,0.38,2.57,0.624,-0.0918,3.76,4.83,0.89,5.65,2.5,4.43
CCTCGGAGGACAGGAGGTCAGAGCTGTCCGCTTT,1.56,1.79,0.686,1.2,-0.929,1.96,-0.08,0.65,-0.913,-0.13,0.39,0.452,-1.92,-2.09,1.28,1.81,-0.0765,2.05,-0.0884,2.82
TCTATGAGTTGAAGGGCAACCGACGAGTCCGTTT,0.419,0.7,-0.373,0.405,-0.437,1.2,0.607,1.51,2.54,2.22,1.46,0.477,-0.166,0.0578,-0.142,0.853,0.0161,0.674,-0.22,1.37
TAGCCTAGGTCATGAGCCAGTATACCACGCGAAC,4.38,3.4,0.262,2.43,0.0464,3.93,3.35,2.98,0.892,2.05,1.81,3.11,-0.211,0.0511,1.45,1.61,-0.537,2.64,0.534,3.58
CCTACTGGGCCAAAGGTCATCGATTCCAATGCTC,4.44,5.28,3.59,4.41,0.378,6.8,11.5,10.6,10.6,11.5,4.64,6.76,0.425,-0.332,3.7,5.15,0.811,6.16,1.37,4.7
CCGACTGGGGCAAGGTTACTATAACGCACAGCCA,0.258,1.52,-0.118,0.79,-0.963,1.59,3.02,2.98,1.03,2.21,2.98,3.39,0.184,-0.443,0.157,0.274,-0.27,0.867,-0.248,1.38
ATCTCTAGGTAACGATAGTTCAGTGAATGCAAAT,0.157,4.89,0.491,1.33,0.408,0.791,0.696,0.807,0.214,0.514,3.41,3.08,1.42,1.62,0.431,0.926,0.85,0.162,0.352,0.902
GAAACGAGGGCATTCGAGTTGATAGCATGGCGAT,1.71,2.15,-0.383,0.442,-0.542,2.05,1.35,1.32,0.0683,0.829,4.26,3.42,0.513,0.0284,-0.429,3.68,1.26,0.561,0.0115,1.85
CCTAGCAGGCCAATCTTGGTCACTCAAGGCTTGA,-0.234,-0.221,-0.7,-0.577,-0.715,-0.114,-0.277,-0.609,-0.894,-0.992,1.37,0.831,-0.756,-1.03,-0.618,-0.565,-0.712,-0.332,-1.07,0.275
TCTTCTAGATCAAAGGTTAAGAAAGCCGAAGCCT,1.43,1.87,-0.049,2.13,0.536,4.9,7.46,8.19,8.13,8.51,2.42,3.52,0.463,0.915,1.09,1.63,-0.258,2.74,0.0747,1.98
CCGACTGGGGCAGAAAGGTCACCATACCATCCGG,3.52,3.99,1.97,3.56,-0.936,4.65,4.35,5.18,3.05,4.59,1.91,3.29,-0.398,-0.64,4.46,5.07,0.611,6.06,2.92,4.39
GCTTGCAGGCCATTTGGGTCACTCAATGACGGGC,0.139,0.261,-0.325,0.146,-0.138,1.74,0.845,0.922,0.00542,0.391,3.07,3.01,-0.212,-0.514,0.237,0.662,0.0952,1.09,-0.792,1.76
CGTCCAAGGTCAATGCTAGGTCAGCGAAAGCATT,6.63,5.79,2.77,4.08,1.43,5.16,4.44,4.73,1.24,3.25,3.48,4.11,0.86,0.428,7.14,4.98,1.31,6.26,1.36,5.17
GGAACGAGGGCATTCGAGTTGTTAGCATGGCGAT,0.97,0.548,-0.561,-0.135,-0.712,1.18,0.562,0.571,-0.377,0.0631,3.22,1.99,-0.193,-0.86,-0.473,1.99,0.576,0.173,-0.666,1.81
TCGAGTAGGTTACCAACGGGGCATTCAGCTTTCT,0.106,1.75,-0.787,0.579,-1.13,1.15,0.374,1.13,1.03,0.692,3.15,2.64,-0.246,0.0471,-0.456,-0.0163,-0.774,0.402,-1.51,0.936
CCTACTGGCCCATTCAGAGGTCATTGATCATATG,2.81,4.4,6.69,3.76,0.83,3.28,0.571,1.44,0.377,1.09,-0.184,0.996,-0.258,-0.298,2.98,4.67,2.7,4.14,1.58,2.81
TCTTGTAGATCAATAGAGGTTAAGATAGTGCGCT,1.04,3.81,0.813,1.97,-0.0819,1.99,0.479,1.59,2.43,2.03,1.55,0.959,0.251,0.77,0.455,2.26,-0.0224,2.09,0.236,0.832
GCTAGCAGGCCATTTGGGTCACACAATGACGGGC,0.201,0.0992,-0.68,0.327,-0.778,1.89,1.2,1.09,-0.147,0.392,2,2.63,-0.238,-0.979,0.139,0.906,0.00293,1.05,-0.205,1.61
CCGACTGGGGCAAAGGTTAACATACTCAGTACGA,2.41,2.19,0.28,2.96,-0.551,6.17,11.3,9.21,9.81,10.1,4.64,6.54,0.226,-0.237,1.61,3.12,-0.0875,4.64,0.346,2.77
TCTATTAGTTGAAGGGTAACCGACGAGTCCGTTT,1.06,1.12,0.425,1.17,0.781,1.35,0.607,2.8,4.16,3.37,2.52,0.636,0.556,0.761,1.56,1.03,0.714,1.09,1.6,0.96
CGAACGAGGGCATGAGTTGATTGCAAATGCCGAT,0.319,0.271,-0.529,-0.0625,-0.873,1.14,1.26,1.58,0.205,1.08,2.89,1.87,-0.365,-0.273,0.304,0.676,0.4,0.51,-0.117,1.96
GCTGCTAGGTCACGTTGGTCAGCTAACGGGTACG,3.59,2.38,0.0398,1.73,-0.378,3.5,3.91,3.87,1.1,2.79,5.22,4.99,0.1,-0.257,1.72,1.74,-0.356,2.81,-0.306,4.18
ACTTACGGGTCAACGAGGTTATCGCACGCGTATA,7.3,5.42,1.07,4.36,1.13,5.83,5.87,5.69,2.32,4.5,4.15,4.2,2.65,1.38,3.14,5.58,4.21,5.88,0.958,4.4
AATACAGGGTCAGCGTAGGCCAGAGTACGCACAG,5.67,4.35,0.74,2.92,0.652,4.74,4.5,3.96,0.97,2.52,1.94,3.32,1.54,1.65,1.81,3.51,0.39,3.85,0.496,4.15
CCTATTAGTTGACCATACGGGCAACCGAAGCTCG,0.382,0.294,0.419,0.323,0.519,-0.224,0.305,-0.0431,-0.298,-0.186,0.407,0.329,0.889,0.71,1.39,-0.0836,0.786,-0.218,1.26,0.631
CCAGACAGGTGCAAGGTAACTCAGTCTGGTACGC,-0.53,-0.47,-0.166,-0.568,-0.694,-0.13,0.366,0.416,-0.287,0.128,-0.395,-0.318,-0.426,-0.666,-0.0621,-0.444,-0.237,-0.146,-0.328,-0.0725
ATCGAAAGTTCGAGGTGAGTATAGAGAAAGGGAA,0.831,1,-0.204,0.703,-0.225,1.76,0.648,0.797,0.3,0.478,-0.474,0.844,0.383,0.642,0.238,0.98,0.157,1.01,-0.05,2.53
